Screens as filed in PubChem BioAssay.
Rows were chosen to be rich in hits. Some 19% of all compounds tested hit in one or more screens of this group.
DT40 TDP1 no CPT = qHTS for Inhibitors of human tyrosyl-DNA phosphodiesterase 1 (TDP1): qHTS in cells in absence of CPT | DT40 Tdp1-/- hTDP1 cells, no CPT, ATP luminescence, 48 h | Potency, µM (titrated, usually from 46.2 µM), for the others: at the highest dose activity change, negative = growth inhibition, most hits filed as inhibitors | actives 15% (n = 420,000) | AID 686978, 2013; also: nearly all actives have a fitted effect of over 55% in size
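Growth kinetics read by CellTiter-Glo luminescence after ≥48 hr at 37 °C. Cells: DT40 Tdp1-/- stably carrying human TDP1, 400 per well, compound exposure in the absence of CPT (DMSO vehicle).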
DT40 TDP1 CPT = growth inhibition of DT40 Tdp1-/-;hTDP1 cells with camptothecin (screen for TDP1 inhibitors); chicken DT40 Tdp1-/-;hTDP1 cells + 20 nM CPT, ATP luminescence, 48 h; Potency, µM (series often up to 46.2 µM), for the others: at the highest dose activity change, negative = growth inhibition, actives largely listed as inhibitors; actives 12% (n = 420,000); AID 686979; also: nearly all actives have a fitted effect of over 55% in size
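Chicken DT40 Tdp1-/- cells stably complemented with human TDP1 were seeded at 400 cells/well in medium containing 20 nM camptothecin, exposed to pin-transferred compounds, and grown at 37 °C for at least 48 hr. Viability was read as ATP luminescence.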
HT1080 IDH1KD tx = toxicity to HT-1080 IDH1 knockdown cells (counter line) | AID 686971 | HT-1080 IDH1 knockdown viability, ATP luminescence, 48 h | Potency, µM (highest dose often 46.1 µM), inactives show at the top dose activity, negative = toxicity, hits mostly cytotoxic | actives 2% (n = 360,000);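 also: 0% = DMSO wells and -100% = cell-free medium wells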
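Using the IDH1-knockdown HT-1080 line run in the same batch and compound series as the NT line, viability after 48 h at 37 °C was determined by CellTiter-Glo luminescence and expressed as % activity.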
HT1080-NT tox = kills 2HG-producing HT-1080-NT fibrosarcoma cells; actives 1.6% (n = 360,000); Potency, µM (series often up to 46.1 µM), inactives show at the highest dose activity, negative = less viability, actives largely listed as cytotoxic; HT-1080-NT fibrosarcoma viability, CellTiter-Glo ATP luminescence, 48 h;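 also: NT is the 2HG producing partner of a matched IDH1 knockdown line; 0% = DMSO-treated cells and -100% = media-only wells without cells; nearly all actives have a fitted effect of over 55% in size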
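A 48-hour cytotoxicity screen used HT-1080-NT cells plated 2 hours before compound delivery. ATP-based CellTiter-Glo luminescence measured viability, normalized to DMSO and no-cell controls.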
KB-V1 cytotox = kills drug-selected multidrug resistant KB-V1 cells. KB-V1 MDR cells viability, CellTiter-Glo, 72 h. Potency, µM (highest dose often 46.1 µM), usual class: cytotoxic. actives 3.4% (n = 400,000); also: nearly all actives have a fitted effect of over 60% in size
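Luminescent ATP read-out (CellTiter-Glo, 10 min) measures survival of drug-selected KB-V1 MDR cells after 72 h, 37 degrees C compound exposure. Medium: phenol-red-free DMEM, 10% FBS. Values from fitted concentration-response curves.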
KB-3-1 cytotox = kills parental KB-3-1 adenocarcinoma cells. KB-3-1 viability, CellTiter-Glo ATP luminescence, 72 h. Potency, µM (doses to about 46.1 µM), most hits filed as cytotoxic. actives 1.4% (n = 400,000). AID 1347075; also: nearly all actives have a fitted effect of over 60% in size
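Here the drug-naive KB-3-1 line serves as comparator for MDR sub-line selectivity; cells received compound titrations, 72 h at 37 °C, then CellTiter-Glo readout.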
* hit, by the source's call; i = inactive; ? = inconclusive; / = no result shown. Calls follow the shape of the dose curve; as a rule, active = well fitted curve in the direction sought with a large enough effect; inconclusive = small, poorly fitted or top-dose-only effect, or another doubt; inactive = no such curve, though single readings can be large; an effect the other way counts as inactive or inconclusive. Unless noted, % is scaled to controls: 0 for no effect and ±100 for the full control effect; potency is read from the fitted curve at half-maximal effect.

SMILES	DT40 TDP1 no CPT	DT40 TDP1 CPT	HT1080 IDH1KD tx	HT1080-NT tox	KB-V1 cytotox	KB-3-1 cytotox
C=C1[C@@H](O)[C@H](CC(C)C)N(Cc2ccccc2Br)S1(=O)=O	18µM*	5µM*	?	23µM*	i	?
COc1ccc(CCNC(=O)COC(=O)Cn2cnc3c2c(=O)n(C)c(=O)n3C)cc1	0%	5%	-6%	-2%	i	i
O=S(=O)(c1cc(F)ccc1F)N1CCC2(CC1)OCCO2	13%	-1%	8%	11%	i	i
CC(C)NS(=O)(=O)c1ccc(OCC(=O)N2CCN(c3cccc(Cl)c3)CC2)cc1	23µM*	15µM*	/	/	i	i
O=C(NNC(=O)c1cccs1)c1cccc(F)c1	-4%	3%	4%	4%	?	i
Cc1ccc(NC(=O)NCC2CCN(Cc3cccc(Cl)c3)CC2)c(Cl)c1	-30%	?	-7%	-3%	i	i
COc1cc(S(=O)(=O)n2cnc(C)c2)ccc1Br	?	-18%	?	-20%	?	?
COc1cccc(CNC(=O)CSc2c3c(nc4ccc(Cl)cc24)CCCC3)c1OC	9.2µM*	7.3µM*	/	/	/	/
C/C(=N\NC(=O)c1ccc(N2CCCC2=O)cc1)c1ccc(O)cc1O	3.7µM*	4.6µM*	?	-25%	i	?
CCCCN(C=O)c1c(CC)nc2c(OCCn3cccc3)cccn12	23µM*	?	2%	-4%	i	i
O=[N+]([O-])c1ccc2c(c1)C=C/C2=C\c1ccccc1	-11%	-19%	/	/	i	i
COc1cc(OC)cc(C(=O)N[C@H](C(=O)Nc2nnc(C3CC3)s2)C(C)C)c1	4%	-10%	0%	2%	i	i
CCN(CC)CCCNC(=O)c1sc2nc(-c3ccc(F)cc3)cn2c1C	?	?	?	?	16µM*	i
C#CCNC(=O)C[C@@H]1C[C@@]2(C(=O)OC)CCCCC=C2N(CCCCCCCC)C1=O	23µM*	16µM*	?	-12%	?	i
COc1ccc(/C=C/c2c(-c3cccc(C)c3)oc3ccc(N4CCOCC4)cc23)cc1	-28%	?	0%	-3%	i	i
O=C(OCc1ccccc1F)c1cc([N+](=O)[O-])ccc1N1CCOCC1	-26%	-17%	-4%	0%	18µM*	i
C#Cc1ccc([C@H]2C=C(C(=O)N3CCN(Cc4ccccc4)CC3)O[C@@H](OCc3ccc(CO)cc3)C2)cc1	18µM*	16µM*	-7%	?	i	i
Cc1ccc2nc(SCC(=O)N3c4ccccc4CC3C)c(C)cc2c1 (configuration not stated)	15µM*	23µM*	1%	3%	i	i
COc1ccc(C(C)(C)C)cc1NC(=S)NCCN1CCOCC1	-2%	-1%	0%	7%	i	i
O=C(CNC(=O)c1n[nH]c2ccccc12)Nc1ccc(F)c(F)c1F	8%	3%	6%	2%	i	i
CCCCc1c(-c2cccc(Cl)c2)ncn1CCc1ccccc1OC	8.2µM*	8.2µM*	?	?	10µM*	?
COc1cccc(/C=N/Nc2nnc(C)n2N)c1O	21µM*	?	21µM*	?	i	i
Nc1nc(SCC(=O)Nc2ccc([N+](=O)[O-])cc2)[nH]c(=O)c1NC(=O)c1ccc(Br)o1	0%	18%	-7%	-3%	i	i
O=C(CCNC(=O)c1ccc(Br)cc1)Nc1ncccc1O	17%	-14%	0%	-4%	?	i
CC1CCC2C(=O)N(c3ccc(NC4CCN(Cc5ccccc5)CC4)c([N+](=O)[O-])c3)C(=O)C2C1 (configuration not stated)	16µM*	?	-1%	27%	?	i
SMILES	DT40 TDP1 no CPT	DT40 TDP1 CPT	HT1080 IDH1KD tx	HT1080-NT tox	KB-V1 cytotox	KB-3-1 cytotox
C[C@H]1CN([C@@H](C)CO)C(=O)c2cccc(NC(=O)Nc3ccc(C(F)(F)F)cc3)c2O[C@H]1CN(C)C	?	21µM*	-15%	-10%	i	?
CCN(C(=O)c1ccc2c(c1)OCO2)C12CC3CC(CC(C3)C1)C2	23µM*	?	-1%	-3%	i	i
O=C(COC(=O)c1ccc(-c2ccc([N+](=O)[O-])cc2)o1)NC(=O)NC1CCCCC1	?	?	11%	8%	i	?
CCC1(C)CC(CCN(Cc2ccco2)C(C)=O)(c2ccccc2)CCO1 (configuration not stated)	?	?	-19%	4%	i	i
C=CCc1cccc(/C=N/NC(=O)C(C)Nc2ccc(C)cc2)c1O (configuration not stated)	8.2µM*	16µM*	?	-24%	21µM*	?
COC(=O)c1ccc([C@H]2Nc3ccc(S(=O)(=O)Nc4ccc(F)cc4)cc3[C@H]3C=CC[C@H]32)cc1	3.3µM*	3.7µM*	/	/	i	i
Cn1cc(S(=O)(=O)N2CCCC2)cc1C(=O)O	3%	-3%	5%	3%	i	i
COc1ccc(S(=O)(=O)N2CCCCC2)cc1NC(=O)CCCOc1ccc(C)cc1	?	?	-3%	0%	/	/
CCC(=O)Nc1ccc(NC(=O)c2ccc3c(c2)OCO3)cc1	-18%	-4%	-17%	-19%	i	i
CN1C[C@@H]2[C@@H]3C(=O)N(C)C(=O)[C@@H]3[C@](C)(C1=O)N2C(=O)c1ccc(Cl)c(Cl)c1	-17%	-22%	4%	5%	i	i
Cc1ccc(CN2C(=O)c3ccccc3C2c2nnnn2-c2ccc3c(c2)OCCO3)cc1 (configuration not stated)	16µM*	?	?	-16%	i	?
COc1ccc(OC)c(N(CC(=O)NN=C2CCN(C)CC2)S(=O)(=O)c2ccccc2)c1	9%	-2%	11%	11%	i	i
CC(Sc1nccn1C)C(=O)Nc1ccccc1 (configuration not stated)	18%	12%	22%	5%	i	i
